# Results filed as inconclusive are left out. Values without a mark were called inactive. Active and inactive are the calls of the source. The call rests on the fitted dose curve; in most records, active means well fitted inhibition curve with a large enough effect; inconclusive means small, poorly fitted or top-dose-only effect; inactive means flat fitted curve, though single readings scatter.
# Biological target: Ubiquitin carboxyl-terminal hydrolase 1 (Homo sapiens) (UniProt O94782)
# Experiment: Inhibitors of USP1/UAF1: Pilot qHTS (AID 504865); further: nearly all actives have a fitted effect of over 35% in size;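 on activity change, negative = inhibition: rhodamine fluorescence freed from ubiquitin-rhodamine substrate followed over time; top concentration of the series differs between compounds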
# Settings: purified USP1/UAF1, Ub-rhodamine cleavage fluorescence; series mostly up to 114 µM; activity change, negative = inhibition: at the top concentration
# Description: Deubiquitinating enzymes (DUBs) are a class of enzymes that can cleave isopeptide bond formed between the C-terminal carboxylate of ubiquitin and a lysine side-chain amino group on the target protein. Among them, ubiquitin specific proteases (USPs) constitute the largest DUB family. Human USPs are emerging as promising targets for pharmacological intervention because of their connection to a number of human diseases, including prostate, colon and breast cancer (1, 2), pediatric acute lymphoblastic leukemia (3), and familial cylindromatosis (4). The advantage of inhibiting USPs lies in the potential specificity of therapeutic intervention that can lead to better efficacy and reduce nonspecific side effects.
# In a collaboration between the University of Delaware and the NIH Chemical Genomics Center, a high-throughput screen assay was developed to screen for USP1/UAF1 inhibitors. This miniaturized assay has a fluorescent read-out and is used to screen the NIH Molecular Libraries Small Molecule Repository (MLSMR) in order to identify a small molecule that inhibits USP1.
# NIH Chemical Genomics Center [NCGC]
# NIH Molecular Libraries Probe Centers Network [MLPCN]
# Assay Submitter (PI): Zhihao Zhuang, University of Delaware
# 1. Priolo, C., et al. (2006) The isopeptidase USP2a protects human prostate cancer from apoptosis. Cancer Res 66, 8625-8632
# 2. Popov, N., et al. (2007) The ubiquitin-specific protease USP28 is required for MYC stability. Nat Cell Biol 9, 765-774
# 3. De Pitta, C., et al. (2005) A leukemia-enriched cDNA microarray platform identifies new transcripts with relevance to the biology of pediatric acute lymphoblastic leukemia. Haematologica 90, 890-898
# 4. Kovalenko, A., et al. (2003) The tumour suppressor CYLD negatively regulates NF-kappaB signalling by deubiquitination. Nature 424, 801-805
# 3 microliters of reagents (buffer in columns 3 and 4 as negative control and 1nM USP1/UAF1 complex in columns 1, 2, and 5-48) are dispensed into Greiner black solid bottom 1536-well assay plates. Compounds are then transferred via Kalypsys pin tool equipped with 1536-pin array (10nl slotted pins, V&P Scientific, San Diego, CA). Following an incubation step of 15 min at room temperature, 1ul of Ub-Rho substrate (150nM final concentration) is added to initiate the reaction. The plates are immediately centrifuged at 1000 rpm for 15 seconds, and subsequently transferred to a ViewLux high-throughput CCD imager (PerkinElmer) wherein kinetic measurements of fluorescence are acquired using 480 nm excitation/540 nm emission filter set (6 reads every 60 seconds, see Table 1). All reagents are diluted in an assay buffer consisting of 50mM HEPES (pH 7.8), 0.5mM EDTA, 0.1 mg/ml BSA, 1mM TCEP, and 0.01% Tween-20.
# On the % scale 0 is the no-effect control and ±100 the full control effect; potency means the concentration at half of the fitted maximal effect.
# Sequence of Ubiquitin carboxyl-terminal hydrolase 1 (Homo sapiens) (O94782 whole entry, looked up): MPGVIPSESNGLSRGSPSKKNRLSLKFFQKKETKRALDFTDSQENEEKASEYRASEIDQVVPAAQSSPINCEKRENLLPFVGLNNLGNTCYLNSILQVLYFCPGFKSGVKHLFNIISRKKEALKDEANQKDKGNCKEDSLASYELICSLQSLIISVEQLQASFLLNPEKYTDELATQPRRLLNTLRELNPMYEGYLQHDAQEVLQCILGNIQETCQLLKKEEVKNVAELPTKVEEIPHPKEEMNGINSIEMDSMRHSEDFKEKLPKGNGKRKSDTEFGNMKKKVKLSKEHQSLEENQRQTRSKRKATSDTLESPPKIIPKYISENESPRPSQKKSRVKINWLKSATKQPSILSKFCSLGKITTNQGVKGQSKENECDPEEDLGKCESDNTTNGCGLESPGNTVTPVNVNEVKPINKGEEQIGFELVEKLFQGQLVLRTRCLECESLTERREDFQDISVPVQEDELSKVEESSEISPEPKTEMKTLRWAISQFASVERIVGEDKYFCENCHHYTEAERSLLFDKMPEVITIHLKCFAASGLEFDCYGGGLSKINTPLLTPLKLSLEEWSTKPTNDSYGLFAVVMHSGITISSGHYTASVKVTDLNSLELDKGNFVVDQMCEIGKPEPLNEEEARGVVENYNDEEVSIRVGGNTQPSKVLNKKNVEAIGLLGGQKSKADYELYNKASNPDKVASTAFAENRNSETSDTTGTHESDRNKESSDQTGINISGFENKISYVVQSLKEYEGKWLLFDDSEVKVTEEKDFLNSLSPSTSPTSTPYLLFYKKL
Compound,"activity change, negative = inhibition",Potency
Cn1ccnc1,-9.8%,
O=C(O)C1CCCNC1 (stereo not given),-8.04%,
Cc1ccc2c(c1)C(N1CCN(C)CC1)=Nc1cccnc1N2,-2.61%,
O=C(O)CCC/C=C\C[C@@H]1[C@@H](/C=C/[C@H](O)C2Cc3ccccc3C2)[C@@H](F)C[C@@H]1O,-7.18%,
CC(=O)NCCc1c[nH]c2ccc(O)cc12,-10.1%,
N[C@H](C(=O)O)[C@H](Cc1ccccc1)C(=O)O,-9.53%,
NCCCNCCCCNCCCN,-3.77%,
CCC1(O)CC2CN(CCc3c([nH]c4ccccc34)[C@@](C(=O)OC)(c3cc4c(cc3OC)N(C=O)C3[C@]45CCN4CC=C[C@@](CC)([C@@H](OC(C)=O)[C@]3(O)C(=O)OC)[C@H]45)C2)C1 (stereo not given in full),1.06%,
N[C@@H](CCC(=O)N[C@H](CSN=O)C(=O)NCC(=O)O)C(=O)O,-2.43%,
Nc1ccc2c3c(cccc13)C(=O)NC2=O,,25.1 µM (active)
NC(Cc1cccc(-c2ccccc2CP(=O)(O)O)c1)C(=O)O (stereo not given),-4.39%,
Oc1cc(O)c2c(c1)O[C@H](c1ccc(O)c(O)c1)[C@@H](O)C2,-4.98%,
NC(=O)c1ccccc1,-1.42%,
CCCCCCCCCCCCCCC[C@H](O)[C@H](N)CO,,79.4 µM (active)
N[C@@H](Cc1ccc(O)c(I)c1)C(=O)O,-6.07%,
CNc1ncnc2c1ncn2[C@H]1C[C@H](OP(=O)(O)O)[C@@H](COP(=O)(O)O)O1,-10.5%,
O=c1ccn([C@@H]2O[C@H](COP(=O)(O)OP(=O)(O)O)[C@@H](O)[C@H]2O)c(=O)[nH]1,2.19%,
CCN(CC)CCOC(=O)c1cc(Cl)c(N)cc1OC,-8.72%,
CCCc1c(-c2ccc(O)cc2)nn(-c2ccc(O)cc2)c1-c1ccc(O)cc1,-13.9%,
N[C@H](C(=O)O)c1cc(O)cc(O)c1,,inactive

Compound,"activity change, negative = inhibition",Potency
CN(C)CCCc1cc(C(=O)Nc2ccc(-c3ccncc3)cc2)ccc1O,,inactive
COc1ccc(C(=O)NCc2cccnc2)cc1C(=O)NCc1cccnc1,,inactive
CCCCOC(=O)NS(=O)(=O)c1sc(CC(C)C)cc1-c1ccc(Cn2c(CC)nc3c(C)cc(C)nc32)cc1,,56.2 µM (active)
CCSC(=N)N,,inactive
CN(C)CCC(c1ccc(Br)cc1)c1ccccn1 (stereo not given),,inactive
C=CCn1c(=O)c2c(nc(-c3ccc(S(=O)(=O)O)cc3)n2C)n(C)c1=O,1.09%,
CC(=O)SC1CC2=CC(=O)CC[C@]2(C)C2CC[C@@]3(C)C(CC[C@@]34CCC(=O)O4)C12 (stereo not given in full),-2.95%,
NC(N)=NC(N)=Nc1ccccc1,,inactive
N=C(N)c1ccc(N)cc1,-3.72%,
CSC(N)=NCCC[C@H](N)C(=O)O,-4.43%,
CC(/C=C/c1cccc(Oc2ccc(F)cc2)c1)N(O)C(N)=O (stereo not given),-13.8%,
NCCS(=O)O,1.69%,
CCCCCC[C@@H]([C@@H](C)O)n1cnc2c(N)ncnc21,,inactive
CCCn1c(=O)c2[nH]c(C3CCCC3)nc2n(CCC)c1=O,-9.57%,
Nc1ccc(N2C(=O)c3ccccc3C2=O)c(Cl)c1,-13.7%,
Oc1cc2c(cc1O)C(c1ccccc1)CNCC2 (stereo not given),-2.4%,
CCCCCCCCCCC/C=C\C(C)(C)/C=C\CCCC(=O)O,,28.2 µM (active)
CN1CCc2cc(Cl)c(O)cc2[C@@H](c2ccccc2)C1,-7.78%,
O=C(O)C1CN(CCCP(=O)(O)O)CCN1 (stereo not given),8.21%,
Cc1nc(N=Nc2ccc(S(=O)(=O)O)cc2S(=O)(=O)O)c(COP(=O)(O)O)c(C=O)c1O,-7.84%,
